High-throughput results: PubChem BioAssay, several laboratories
BoNT A protease – BoNT/A light chain protease inhibitors, primary screen, biochemical, flow cytometry, MLPCN library | Botulinum neurotoxin type A light chain protease (Clostridium botulinum A str. ATCC 3502) | multiplex microsphere protease substrate cleavage | inhibition, % at 10 µM | 360,000 tested, 0.17% active | AID 588499, 2011
BoNT F protease – BoNT/F light chain protease inhibitors, primary screen, biochemical, flow cytometry, MLPCN library | inhibition, % at 10 µM | 360,000 tested, 0.22% active | Multiplex microsphere protease cleavage assay | Botulinum neurotoxin type F light chain protease (Clostridium botulinum); in the data active = inhibition above about 35%, passing the limit was not always enough; inconclusive = no clear call, values can overlap the other calls
BJeLR lethal – MLPCN primary cell-based screen for lethality selective to Ras in HRASV12 cells; BJeLR (HRASV12) viability, CellTiter-Glo ATP luminescence, 48 h; inhibition, % (no concentration beside the values); 300,000 tested, 0.17% active; in the data active = inhibition above about 50%; inconclusive = no clear call, values can overlap the other calls
SARS 3CLpro inh – SARS-CoV 3CLpro protease inhibitors, primary screen, biochemical, quenched FRET; Replicase polyprotein 1ab (Severe acute respiratory syndrome coronavirus), P0C6X7; recombinant SARS-CoV 3CLpro, quenched FRET peptide cleavage; inhibition, % at 6 µM; 290,000 tested, 0.14% active; AID 1706, 2009; in the data active = inhibition above about 12%
Anthrax LF prot – Bacillus anthracis LF protease inhibitors, primary screen, biochemical, multiplex microsphere, MLPCN library; Lethal factor (Bacillus anthracis), P15917; multiplex microsphere protease cleavage assay; inhibition, % at 10 µM; 360,000 tested, 0.12% active; AID 588501, 2011
Target sequence (P15917 whole entry, looked up): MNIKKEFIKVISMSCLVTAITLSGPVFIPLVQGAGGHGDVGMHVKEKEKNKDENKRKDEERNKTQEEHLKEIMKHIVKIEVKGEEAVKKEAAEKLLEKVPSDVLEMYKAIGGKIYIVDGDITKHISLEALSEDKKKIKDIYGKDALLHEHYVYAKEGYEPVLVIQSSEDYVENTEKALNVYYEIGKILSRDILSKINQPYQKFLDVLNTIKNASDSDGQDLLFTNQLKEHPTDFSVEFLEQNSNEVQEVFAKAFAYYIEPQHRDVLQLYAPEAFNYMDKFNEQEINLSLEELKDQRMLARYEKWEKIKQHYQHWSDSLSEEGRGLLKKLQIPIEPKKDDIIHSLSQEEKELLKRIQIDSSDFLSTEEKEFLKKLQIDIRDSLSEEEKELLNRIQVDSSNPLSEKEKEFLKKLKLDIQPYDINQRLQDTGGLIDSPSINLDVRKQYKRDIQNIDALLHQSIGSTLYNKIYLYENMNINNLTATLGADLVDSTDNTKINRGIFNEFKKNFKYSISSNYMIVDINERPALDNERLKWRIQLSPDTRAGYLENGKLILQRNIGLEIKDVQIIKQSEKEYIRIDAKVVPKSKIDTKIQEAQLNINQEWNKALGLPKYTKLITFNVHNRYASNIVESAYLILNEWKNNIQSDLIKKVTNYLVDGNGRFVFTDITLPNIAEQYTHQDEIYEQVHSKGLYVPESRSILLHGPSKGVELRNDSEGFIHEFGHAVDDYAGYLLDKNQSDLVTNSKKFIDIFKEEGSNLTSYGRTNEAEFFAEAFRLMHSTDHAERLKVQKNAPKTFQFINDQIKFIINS
Autofluor counter – counter-screen for toxin protease inhibitors: compound fluorescence; compound autofluorescence counterscreen, microsphere flow cytometry; hits give high values; fluorescence intensity (concentration not given with the values); 360,000 tested, 3.1% active; AID 624483; in the data active = fluorescence intensity above about 16000; inconclusive = no clear call, values can overlap the other calls
Large screens that a line does not name were inactive. Only some compounds are listed: those with a hit (about 3.6% of all), similar ones and a draw of the others. Rule as the data show it, unless noted: active = inhibition above about 30%; inconclusive = no clear call, values can overlap the other calls; inactive = below that.

COc1ccc(C(=O)NCCCN2CCCC2=O)cc1S(=O)(=O)N1CCOCC1	none (no result: BJeLR lethal, SARS 3CLpro inh)
CCN(CC)c1ccc(/C=C/[N+](=O)[O-])cc1	BoNT A protease 66, Anthrax LF prot 35
CCOC(=O)c1cc(-c2ccccc2)nc2nc(N(CC)CC)sc12	none
COc1ccc(NC(=O)CN2CCC(C(=O)c3ccc(F)cc3)CC2)c(OC)c1	none
O=c1oc2ccccc2cc1N1CCOCC1	none
COc1ccc(C)cc1NC(=O)NC1CCCCCCC1	none (no result: BJeLR lethal)
COc1ccc(-c2oc3c(c2C#CC2(O)CCCCC2)C(OC(C)=O)CCC3)cc1 (configuration not stated)	none (no result: BJeLR lethal, SARS 3CLpro inh)
Cc1c(C(=O)N2CCC3(CC2)OCCO3)oc2ccc(S(=O)(=O)N3CCOCC3)cc12	none
CN1C(=O)NC(=O)[C@]2(Cc3ccccc3N3CCN(c4ccccc4)CC32)C1=O (some centres not stated)	Autofluor counter 16912
CC1CCN(C(=O)CSc2nc3c(c(=O)n2C)SC(C)C3)CC1 (configuration not stated)	none
C/C(CC(=O)Nc1ccccn1)=N\NC(=O)c1cnccn1	none
Cc1ccc(OC(C)C(=O)O)cc1C (configuration not stated)	none
C=CCNC(=S)NNC(=O)c1cccn(Cc2cccc(Cl)c2)c1=O	Autofluor counter 24135
O=C(Nc1c2c(nn1-c1ccc(F)cc1)CS(=O)(=O)C2)c1ccc(S(=O)(=O)N2CCOCC2)cc1	none
Cc1nc2c(C(=O)NCc3ccco3)cnn2c(C)c1Cc1ccc(F)cc1Cl	BoNT A protease inconclusive, Autofluor counter 21933
CCN1C(=O)c2cccc3c(S(=O)(=O)N4CCNCC4)ccc1c23	none (no result: BJeLR lethal, SARS 3CLpro inh)
O=C(NCc1cccnc1)c1ccc(NC(=O)c2ccc(Br)cc2)cc1	BJeLR lethal 78.3
COc1ccc2c(c1OC)C(=O)N(c1cccc(NC(C)=O)c1)C2	none
Cn1c(C(=O)N2CCN(Cc3ccc4c(c3)OCO4)CC2)cc2sccc21	Autofluor counter 16552
CCOC(=O)c1cnn(-c2c(Cc3ccccc3)c(C)nc3c(-c4ccccc4)c(C)nn23)c1N	Autofluor counter 22024
COC(=O)Nc1nnc(-c2ccncc2)s1	Autofluor counter 22886
O=S(=O)(Nc1ccc(Cc2ccncc2)cc1)c1ccc(Br)s1	Autofluor counter 16939
CSc1nc(NCC(C)O)c2c3c(sc2n1)CN(C)CC3 (configuration not stated)	BoNT F protease inconclusive
COC(=O)CSc1nnc(-c2ccc(S(=O)(=O)NCc3ccccc3Cl)cc2)o1	Autofluor counter 21867
CN(CCc1ccccn1)Cc1ccc(Cl)cc1Cl	Autofluor counter 24561
COc1ccccc1N(C(=O)c1snc(C(N)=O)c1N)C(C(=O)NCCC(C)C)c1ccco1 (configuration not stated)	Autofluor counter 18096
Cc1ccc(C(=O)O/N=C(\N)c2cccc([N+](=O)[O-])c2)cc1	Autofluor counter 19951
CC(=O)c1ccccc1N(C(=O)c1ccco1)C(C(=O)NC1CCCC1)c1ccc(C)cc1 (configuration not stated)	none
Cc1cc(C(O)c2ncc(-c3ccccc3F)[nH]2)ccc1F (configuration not stated)	none (no result: BJeLR lethal, SARS 3CLpro inh)
Cc1nnc(NC(=O)C2CCCN(c3ncccn3)C2)s1 (configuration not stated)	Autofluor counter 22811 (no result: BJeLR lethal)
CC(O)CC(=O)OC[C@]12CC[C@H]3[C@@](C)(CC[C@H]4C(C)(C)CCC[C@]34C)[C@@H]1CC(C1=CC(=O)OC1O)O2 (some centres not stated)	none (no result: BJeLR lethal, SARS 3CLpro inh)
CC1CCN(C(=O)CCc2nc3cc(S(=O)(=O)N(C)C)ccc3n2C)CC1	BoNT A protease inconclusive, Autofluor counter 20932
O=C(COC(=O)CCC(=O)c1cccs1)NC(=O)c1ccc(OC(F)F)cc1	none
O=C(Nc1ccc(C2CCCCC2)cc1)C1CCCN(c2ncccn2)C1 (configuration not stated)	BoNT A protease inconclusive, Autofluor counter 22140 (no result: SARS 3CLpro inh)
Cc1ccc(C)c(S(=O)(=O)C(C#N)c2nc3ccccc3nc2N2CCCC2)c1 (configuration not stated)	Autofluor counter 20606
O=S(=O)(Nc1ccc(-n2cnnn2)cc1)c1cccs1	Autofluor counter inconclusive (no result: BJeLR lethal, SARS 3CLpro inh)
CC(=O)c1cccc(NC(=O)N2CCc3ccccc3C2)c1	none
CCOC(=O)n1c(=O)[nH]c2ccc(Br)cc21	none
COc1ccccc1C(CNC(=O)CNC(=O)c1ccc(C)c(C)c1)N1CCCC1 (configuration not stated)	none (no result: BJeLR lethal, SARS 3CLpro inh)
Cc1cc(N2CCN(S(=O)(=O)c3ccc(Br)cc3)CC2)n2ncnc2n1	none
CCc1nnc2n1N=C(c1ccc(OC)cc1)CS2	Autofluor counter 17512
COc1cccc2c1C(=O)c1c(O)c3c(c(O)c1C2=O)C[C@](O)(C(C)=O)C[C@H]3O[C@@H]1C[C@@H](N)[C@@H](O)[C@@H](C)O1	BJeLR lethal 68 (no result: SARS 3CLpro inh)
CC1(C)CC(=O)C(C=NCCN2CCN(CCc3ccccc3)CC2)=C(O)C1	Autofluor counter 20820
CCc1c(C)[nH]n(-c2ccc(Oc3ccccc3)c(S(=O)(=O)O)c2)c1=O	BoNT A protease inconclusive, Autofluor counter 22582 (no result: BJeLR lethal)
CCC(NC(=O)c1cccc(Cn2cc([N+](=O)[O-])cn2)c1)c1ccc(C(C)C)cc1 (configuration not stated)	none
CCc1[nH]c(=O)c(C#N)c2c1CSC(C)(C)C2	BoNT A protease inconclusive, Autofluor counter 23170
Cc1cc(C)nc(N2CCC(C(=O)NCCc3ccc(F)cc3)CC2)n1	BoNT A protease inconclusive, Autofluor counter 26052
COc1cccc(/C=N/n2cnc3ccccc32)c1OC	Autofluor counter 16900
Cc1ccc(-n2ncc(C(=O)NCc3ccc4c(c3)OCO4)c2NC(=O)c2ccco2)cc1C	BoNT A protease inconclusive, Autofluor counter 21894
COCCOC(=O)C1=C(C)N=C2SCCC(=O)N2C1c1ccc(C(=O)OC)cc1 (configuration not stated)	none
O=C1CC(N2CCN(C/C=C/c3ccccc3)CC2)C(=O)N1CCc1ccccc1 (configuration not stated)	none
OC[C@@H]1CN(Cc2ccc(-c3ccccc3)cc2)C[C@H](n2cnc3c(NC4CC4)ncnc32)O1	none (no result: BJeLR lethal, SARS 3CLpro inh)
O=C(NC1CCCCC1)NS(=O)(=O)c1ccc2c(c1)CCC2	none (no result: BJeLR lethal, SARS 3CLpro inh)
O=C(Nc1ccc2c(c1)CCCN2C(=O)c1ccccc1)c1ccccc1	none
O=C(Nc1cccc(-c2cn3cccnc3n2)c1)c1ccco1	none
Cc1ccc(-c2cc(C(F)(F)F)nc(SCC(=O)c3cccc([N+](=O)[O-])c3)n2)cc1	none
CN(C)c1nc(N2CCN(c3ccc(F)cc3)CC2)c(C#N)c(=O)o1	BoNT A protease inconclusive, BoNT F protease inconclusive, Anthrax LF prot inconclusive, Autofluor counter inconclusive
Cc1sc2nc(SCC(=O)NCCOCCO)nc(N)c2c1C	none
CC1(C)CC(=O)C(C(c2ccco2)C2C(=O)CC(C)(C)CC2=O)C(=O)C1	Autofluor counter 23157
O=C(NCc1cccs1)c1ccccc1C(=O)NCc1cccs1	BoNT A protease inconclusive, Autofluor counter 23472
CN(C)C(=O)N1CCCC(C(=O)NCCc2ccccc2)C1 (configuration not stated)	Autofluor counter 24323
CC1CCCCC1n1c(=S)[nH]c2ccccc2c1=O (configuration not stated)	Autofluor counter 23138
